Experimental data taken from the supplement of paper PMC10477191.
± gives the standard deviation of the averaged measurements.

Tested on: Drosophila ezoana antennal basiconic sensillum ab1
Assay: odor-evoked OSN spike response (post minus pre-stimulus); higher = stronger neuronal excitation
Conditions: odor dilution: 10^-4
Procedure, shortened: (§1)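 Recordings came from antennal basiconic sensilla of restrained adult flies, taking up to 3 sensilla per fly, with a tungsten electrode placed at the sensillum base. Each odorant was diluted to 10^−4 in mineral oil or DMSO, and 10 µl was loaded onto filter paper. A 500 ms air pulse carried it into a charcoal-filtered, humidified air stream flowing at 1.5 l min^−1. The value reported is the change in spike frequency from a 1-second window before the stimulus to a 1-second window after it, counted in Auto Spike software and averaged across replicate sensilla.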

Structure (SMILES) | odor-evoked OSN spike response [spikes/s]
CCOC(=O)C(C)O (centres undefined) [Ethyl lactate] | 70.3 ± 53
CCCCCOC(C)=O [pentyl acetate] | 62.6 ± 43
CCOC(C)=O [Ethyl acetate] | 56.4 ± 35
CC(=O)C(C)O (centres undefined) [acetoin] | 79.9 ± 48
CCCC(=O)CC [3-hexanone] | 59.3 ± 31
CC(O)C(C)O (centres undefined) [2,3-Butanediol] | 68.2 ± 35
COC(=O)c1ccccc1O [Methyl salicylate] | 52.1 ± 33

Tested on: Drosophila ezoana antennal basiconic sensillum ab2
Assay: as above
Conditions: odor dilution: 10^-4
Procedure, shortened: as §1

Structure (SMILES) | odor-evoked OSN spike response [spikes/s]
CCCC(=O)OCc1ccccc1 [benzyl butyrate] | 43.7 ± 32
COC(=O)c1ccccc1 [methyl benzoate] | 55.9 ± 36
CC(C)OC(=O)c1ccccc1 [isopropyl benzoate] | 91.2 ± 45
C/C=C/C(=O)OCC [Ethyl crotonate] | 61.5 ± 39
CCOC(=O)c1ccccc1 [ethyl benzoate] | 69.5 ± 30
CCOC(=O)CC(C)O (centres undefined) [Ethyl-3-hydroxybutyrate] | 60.9 ± 32
CCCCCCCC/C=C\CCCCCCCC(=O)O [Oleic acid] | 43.9 ± 26
